The record followed here is PMC7862700, “An all-to-all approach to the identification of sequence-specific readers for epigenetic DNA modifications on cytosine”.

Experiment in all cases: DAPPL (digital affinity profiling via proximity ligation, sequencing); 10 mM Tris-HCl pH 7.5, 50 mM NaCl, 1 mM DTT, 4% glycerol, room temperature, 30 min; GST-TFs on glutathione beads, 16-mer random dsDNA library, 0.1% formaldehyde crosslink after washing; high values mean tight binding
Conditions in all cases: protein: recombinant; tags: N-terminal GST; dsDNA, one strand shown

One experiment deals with T1, ERF (Homo sapiens, UniProt P50548 1-548).
T1 sequence: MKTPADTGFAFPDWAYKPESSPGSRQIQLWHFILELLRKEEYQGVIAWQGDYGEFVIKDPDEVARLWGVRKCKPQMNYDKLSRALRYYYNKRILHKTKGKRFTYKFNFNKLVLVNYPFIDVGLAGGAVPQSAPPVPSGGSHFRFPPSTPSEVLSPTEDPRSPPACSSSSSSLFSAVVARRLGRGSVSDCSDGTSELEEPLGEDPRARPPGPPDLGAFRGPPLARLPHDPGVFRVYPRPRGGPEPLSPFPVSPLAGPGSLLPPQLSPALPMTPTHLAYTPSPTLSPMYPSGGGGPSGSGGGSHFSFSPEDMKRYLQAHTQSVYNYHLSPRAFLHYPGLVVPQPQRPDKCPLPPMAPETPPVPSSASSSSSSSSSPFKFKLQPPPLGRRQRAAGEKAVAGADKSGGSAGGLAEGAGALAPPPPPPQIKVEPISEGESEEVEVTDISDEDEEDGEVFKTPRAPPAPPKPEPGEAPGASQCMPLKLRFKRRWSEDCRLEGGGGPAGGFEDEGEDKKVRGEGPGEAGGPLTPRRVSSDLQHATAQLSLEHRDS
A digest of the protocol: (§1)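 Pools were built from human transcription factors expressed in yeast as GST fusions, captured on glutathione beads and DNA-barcoded, along with a tag-only sample. Incubation with 200 nmole of a 16-mer random double-stranded DNA library lasted 30 min at room temperature in Tris/NaCl/DTT/glycerol buffer, and was followed by washing, 0.1% formaldehyde crosslinking, proximity ligation, PCR amplification and Illumina NextSeq500 sequencing. Binding signal is the quotient of each hexamer's read frequency for a factor and its frequency for the tag-only sample.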

In another experiment the target is T2, ETV3L (Homo sapiens, UniProt Q6ZN32 1-361).
T2 sequence: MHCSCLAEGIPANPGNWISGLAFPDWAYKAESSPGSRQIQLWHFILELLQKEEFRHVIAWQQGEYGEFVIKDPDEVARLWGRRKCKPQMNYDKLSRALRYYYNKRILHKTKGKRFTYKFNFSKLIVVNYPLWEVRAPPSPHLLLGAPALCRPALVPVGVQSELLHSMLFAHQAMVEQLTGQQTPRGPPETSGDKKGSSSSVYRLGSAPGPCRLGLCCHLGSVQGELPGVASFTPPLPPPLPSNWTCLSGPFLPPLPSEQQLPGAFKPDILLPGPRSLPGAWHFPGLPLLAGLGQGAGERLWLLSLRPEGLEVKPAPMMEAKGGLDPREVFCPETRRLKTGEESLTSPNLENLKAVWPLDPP
Put shortly: as §1

The target in the next experiment is T3, ETS2 (Homo sapiens, UniProt P15036 1-469).
T3 sequence: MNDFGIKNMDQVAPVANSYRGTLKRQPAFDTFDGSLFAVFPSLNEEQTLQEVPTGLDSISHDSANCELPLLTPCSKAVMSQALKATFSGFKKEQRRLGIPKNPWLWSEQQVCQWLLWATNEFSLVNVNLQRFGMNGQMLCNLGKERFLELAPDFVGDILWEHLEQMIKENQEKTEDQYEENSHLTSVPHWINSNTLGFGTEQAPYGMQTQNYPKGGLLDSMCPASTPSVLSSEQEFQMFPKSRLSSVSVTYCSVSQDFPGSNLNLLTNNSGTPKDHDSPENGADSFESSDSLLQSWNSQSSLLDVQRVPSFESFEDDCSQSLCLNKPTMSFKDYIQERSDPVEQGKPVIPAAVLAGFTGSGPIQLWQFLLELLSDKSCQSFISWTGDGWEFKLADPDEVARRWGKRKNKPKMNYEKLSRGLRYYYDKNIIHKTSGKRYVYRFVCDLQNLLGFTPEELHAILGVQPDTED
Put shortly: as §1

The next experiment deals with T4, SPDEF (Homo sapiens, UniProt O95238 1-335).
T4 sequence: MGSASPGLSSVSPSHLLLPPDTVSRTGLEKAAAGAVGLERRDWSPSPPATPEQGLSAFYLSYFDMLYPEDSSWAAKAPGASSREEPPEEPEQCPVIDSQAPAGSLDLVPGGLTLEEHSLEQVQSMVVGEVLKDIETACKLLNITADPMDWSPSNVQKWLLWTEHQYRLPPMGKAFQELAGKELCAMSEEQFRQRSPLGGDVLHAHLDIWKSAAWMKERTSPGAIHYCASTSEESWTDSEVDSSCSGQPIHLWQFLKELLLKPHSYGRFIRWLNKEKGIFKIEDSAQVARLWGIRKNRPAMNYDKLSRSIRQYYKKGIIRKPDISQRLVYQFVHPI
A digest of the protocol: as §1

For another experiment, the target named is T5, ETV7 (Homo sapiens, UniProt Q9Y603 1-341).
T5 sequence: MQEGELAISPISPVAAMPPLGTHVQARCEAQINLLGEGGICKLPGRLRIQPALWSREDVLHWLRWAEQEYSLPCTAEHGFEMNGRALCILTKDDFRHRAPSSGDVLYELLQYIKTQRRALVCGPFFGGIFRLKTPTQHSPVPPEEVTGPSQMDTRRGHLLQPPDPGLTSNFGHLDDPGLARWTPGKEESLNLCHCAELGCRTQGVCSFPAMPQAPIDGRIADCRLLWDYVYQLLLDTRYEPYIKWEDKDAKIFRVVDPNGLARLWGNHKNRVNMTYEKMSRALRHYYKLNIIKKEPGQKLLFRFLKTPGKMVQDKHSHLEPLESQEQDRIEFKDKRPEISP
Put shortly:
as §1

The target in the next experiment is T6, ELF5 (Homo sapiens, UniProt Q9UKW6-2 1-255).
T6 sequence: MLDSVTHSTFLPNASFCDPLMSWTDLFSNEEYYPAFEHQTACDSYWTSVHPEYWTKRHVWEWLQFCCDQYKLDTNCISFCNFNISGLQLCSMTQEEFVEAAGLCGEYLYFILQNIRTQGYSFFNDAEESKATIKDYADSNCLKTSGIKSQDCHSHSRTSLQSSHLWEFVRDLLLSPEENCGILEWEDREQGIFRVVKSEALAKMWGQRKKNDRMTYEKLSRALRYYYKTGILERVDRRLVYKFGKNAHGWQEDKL
A digest of the protocol: as §1

A further experiment deals with T7, ETV3 (Homo sapiens, UniProt P41162-2 1-143).
T7 sequence: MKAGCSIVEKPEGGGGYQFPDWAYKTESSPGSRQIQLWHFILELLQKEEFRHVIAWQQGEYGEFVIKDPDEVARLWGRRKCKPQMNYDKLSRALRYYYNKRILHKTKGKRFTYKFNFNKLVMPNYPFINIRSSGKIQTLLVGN
Put shortly: as §1

For a further experiment, the target named is ETV6 (Homo sapiens, UniProt P41212 1-452). A digest of the protocol:
as §1

Chain of ETV6 (P41212 whole entry): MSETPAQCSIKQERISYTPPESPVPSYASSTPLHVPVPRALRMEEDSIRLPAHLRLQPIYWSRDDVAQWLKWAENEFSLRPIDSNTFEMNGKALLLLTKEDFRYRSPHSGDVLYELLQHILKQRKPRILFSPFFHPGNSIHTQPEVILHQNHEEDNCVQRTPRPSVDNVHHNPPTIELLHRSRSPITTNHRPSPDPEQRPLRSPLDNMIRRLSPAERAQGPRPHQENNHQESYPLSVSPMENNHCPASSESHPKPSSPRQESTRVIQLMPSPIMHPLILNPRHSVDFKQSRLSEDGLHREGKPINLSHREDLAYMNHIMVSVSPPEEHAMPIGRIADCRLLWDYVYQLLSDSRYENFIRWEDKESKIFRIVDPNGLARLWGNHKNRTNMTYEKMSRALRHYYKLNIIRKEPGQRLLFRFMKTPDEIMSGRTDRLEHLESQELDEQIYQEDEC

For GCCTCA, the binding signal is 1.35 fold enrichment (6-mer frequency, TF over GST control) in the experiment with ERF; 1.31 fold enrichment (6-mer frequency, TF over GST control) in the experiment with ETV3L; 1.13 fold enrichment (6-mer frequency, TF over GST control) in the experiment with ETS2; 1.16 fold enrichment (6-mer frequency, TF over GST control) in the experiment with SPDEF; 1.24 fold enrichment (6-mer frequency, TF over GST control) in the experiment with ETV7; 1.15 fold enrichment (6-mer frequency, TF over GST control) in the experiment with ELF5. Besides, the binding signal in the experiment with ETV3 was 1.19 fold enrichment (6-mer frequency, TF over GST control); with ETV6, 1.18 fold enrichment (6-mer frequency, TF over GST control).

For CTATAA, the binding signal with ERF was 1.29 fold enrichment (6-mer frequency, TF over GST control); in the experiment with ETV3L, 1.14 fold enrichment (6-mer frequency, TF over GST control); in the experiment with ETS2, 1.28 fold enrichment (6-mer frequency, TF over GST control); in the experiment with SPDEF, 1.34 fold enrichment (6-mer frequency, TF over GST control); with ETV7 it was 1.22 fold enrichment (6-mer frequency, TF over GST control); with ELF5 it was 1.2 fold enrichment (6-mer frequency, TF over GST control). For the same sequence, the binding signal is 1.14 fold enrichment (6-mer frequency, TF over GST control) in the experiment with ETV3 and 1.16 fold enrichment (6-mer frequency, TF over GST control) with ETV6.

Consider TGCATG, for which the binding signal in the experiment with ERF was 1.06 fold enrichment (6-mer frequency, TF over GST control); in the experiment with ETV3L, 1.27 fold enrichment (6-mer frequency, TF over GST control); with ETS2, 1.06 fold enrichment (6-mer frequency, TF over GST control); with SPDEF it was 1.06 fold enrichment (6-mer frequency, TF over GST control); in the experiment with ETV7 it was 1.06 fold enrichment (6-mer frequency, TF over GST control); in the experiment with ELF5, 1.01 fold enrichment (6-mer frequency, TF over GST control). For the same sequence, the binding signal is 1.1 fold enrichment (6-mer frequency, TF over GST control) with ETV3 and 1.08 fold enrichment (6-mer frequency, TF over GST control) with ETV6.

For the sequence ATGATC, the binding signal in the experiment with ERF is 1.33 fold enrichment (6-mer frequency, TF over GST control); with ETV3L, 1.22 fold enrichment (6-mer frequency, TF over GST control); with ETS2 it was 1.16 fold enrichment (6-mer frequency, TF over GST control); with SPDEF it was 1.27 fold enrichment (6-mer frequency, TF over GST control); with ETV7, 1.22 fold enrichment (6-mer frequency, TF over GST control); in the experiment with ELF5, 1.22 fold enrichment (6-mer frequency, TF over GST control). Also, the binding signal was 1.2 fold enrichment (6-mer frequency, TF over GST control) in the experiment with ETV3 and 1.19 fold enrichment (6-mer frequency, TF over GST control) with ETV6.

On to ATCATA, for which the binding signal with ERF was 1.12 fold enrichment (6-mer frequency, TF over GST control); with ETV3L, 1.12 fold enrichment (6-mer frequency, TF over GST control); in the experiment with ETS2, 1.03 fold enrichment (6-mer frequency, TF over GST control); with SPDEF it was 1.03 fold enrichment (6-mer frequency, TF over GST control); with ETV7, 1.1 fold enrichment (6-mer frequency, TF over GST control); with ELF5, 1.11 fold enrichment (6-mer frequency, TF over GST control). For the same sequence, the binding signal is 1.09 fold enrichment (6-mer frequency, TF over GST control) with ETV3 and 1.1 fold enrichment (6-mer frequency, TF over GST control) in the experiment with ETV6.

As to CGTCAC, the binding signal in the experiment with ERF is 1.15 fold enrichment (6-mer frequency, TF over GST control); with ETV3L it was 1.15 fold enrichment (6-mer frequency, TF over GST control); with ETS2 it was 1.27 fold enrichment (6-mer frequency, TF over GST control); in the experiment with SPDEF, 1.21 fold enrichment (6-mer frequency, TF over GST control); in the experiment with ETV7 it was 1.13 fold enrichment (6-mer frequency, TF over GST control); with ELF5 it was 1.16 fold enrichment (6-mer frequency, TF over GST control). Moreover, the binding signal is 1.11 fold enrichment (6-mer frequency, TF over GST control) in the experiment with ETV3 and 1.24 fold enrichment (6-mer frequency, TF over GST control) with ETV6.

For the sequence ACCCCG, the binding signal in the experiment with ERF is 1.26 fold enrichment (6-mer frequency, TF over GST control); in the experiment with ETV3L, 1.33 fold enrichment (6-mer frequency, TF over GST control); with ETS2, 1.25 fold enrichment (6-mer frequency, TF over GST control); in the experiment with SPDEF, 1.15 fold enrichment (6-mer frequency, TF over GST control); in the experiment with ETV7, 1.02 fold enrichment (6-mer frequency, TF over GST control); with ELF5, 1.21 fold enrichment (6-mer frequency, TF over GST control). Also, the binding signal in the experiment with ETV3 was 1.11 fold enrichment (6-mer frequency, TF over GST control); with ETV6 it was 1.16 fold enrichment (6-mer frequency, TF over GST control).
